Source: the supplement of paper PMC13380429

Test system: Vero E6 infected with SARS-CoV-2
Test: inhibition of SARS-CoV-2 cytopathic effect; higher = more antiviral protection, active = above 15
Settings: 48 h

Measured: inhibition of SARS-CoV-2 cytopathic effect

Cc1[nH]c(/C=C2\C(=O)Nc3ccc(F)cc32)c(C)c1C(=O)NCCN1CCCC1 [toceranib]
inactive: 1 nM -2.12% | 8.33 nM -2.33% | 100 nM -1.03% | 833.33 nM -1.29% | 10000 nM -7.87%

CC(=O)O[C@]1(C(C)=O)CC[C@H]2[C@@H]3C=C(Cl)C4=CC(=O)CC[C@]4(C)[C@H]3CC[C@@]21C [chlormadinone-acetate]
inactive: 1 nM -13.3% | 8.33 nM -12.7% | 100 nM -10.2% | 833.33 nM -13.4% | 10000 nM -13%

O=c1cc(-c2ccccc2)oc2cc(O)cc(O)c12 [chrysin]
inactive: 1 nM -1.5% | 8.33 nM 0.24% | 100 nM -1.23% | 833.33 nM -7.18% | 10000 nM -3.61%

COC(=O)N[C@H](C(=O)N1CC2(CC2)C[C@H]1c1nc(-c2ccc3c(c2)C(F)(F)c2cc(-c4ccc5[nH]c([C@@H]6[C@H]7CC[C@H](C7)N6C(=O)[C@@H](NC(=O)OC)C(C)C)nc5c4)ccc2-3)c[nH]1)C(C)C [ledipasvir]
inactive: 1 nM -1% | 8.33 nM 1.14% | 100 nM -1.6% | 833.33 nM -5.39% | 10000 nM -5.41%

Cc1ccc(NC(=O)C2(c3ccc4c(c3)OC(F)(F)O4)CC2)nc1-c1cccc(C(=O)O)c1 [lumacaftor]
inactive: 1 nM 2.48% | 8.33 nM 0.38% | 100 nM -1.4% | 833.33 nM -0.17% | 10000 nM 1.24%

NCC(O)c1ccc(O)cc1 (stereo not given) [octopamine]
inactive: 1 nM -3.66% | 8.33 nM -1.96% | 100 nM -2.91% | 833.33 nM -4.12% | 10000 nM 0.96%

CCC(C)(C)C(=O)O[C@H]1C[C@@H](C)C=C2C=C[C@H](C)[C@H](CC[C@@H]3C[C@@H](O)CC(=O)O3)[C@H]21 [simvastatin]
inactive: 1 nM -3.26% | 8.33 nM 0.13% | 100 nM -0.41% | 833.33 nM -0.83% | 10000 nM 5.01%

CN(C(=O)/C=C/c1ccoc1)[C@@H]1CC[C@@]2(O)[C@H]3Cc4ccc(O)c5c4[C@@]2(CCN3CC2CC2)[C@H]1O5 [nalfurafine]
inactive: 1 nM -5.32% | 8.33 nM -1.02% | 100 nM 0.43% | 833.33 nM -2.31% | 10000 nM -1.57%

O=C(Nc1ccccc1)c1ccccc1O [salicylanilide]
inactive: 1 nM -4.46% | 8.33 nM -2.22% | 100 nM -1.24% | 833.33 nM 1.14% | 10000 nM 0.54%

O=C(Nc1ccccc1)N1CCC(Cc2cnc3ccccc3c2)CC1
inactive: 1 nM -0.99% | 8.33 nM -0.47% | 100 nM 0.72% | 833.33 nM -0.2% | 10000 nM -1.47%

O=C1C(=C(O)/C=C/c2ccc(O)cc2)C(=O)[C@@](O)([C@@H]2O[C@H](CO)[C@@H](O)[C@H](O)[C@H]2O)C(=O)[C@H]1[C@@H]1O[C@H](CO)[C@@H](O)[C@H](O)[C@H]1O
inactive: 1 nM 0.73% | 8.33 nM -1.02% | 100 nM -0.24% | 833.33 nM -0.74% | 10000 nM -2.44%

COc1ccc(C(=O)C2CCN(CC(=O)N(Cc3nc4c(c(=O)[nH]3)COCC4)CC3CC3)CC2)cc1
inactive: 1 nM 1.44% | 8.33 nM -0.07% | 100 nM -1.36% | 833.33 nM 1.12% | 10000 nM -1.65%

CC(=O)c1ccc2c(c1)N(CCCN1CCC(CCO)CC1)c1ccccc1S2 [piperacetazine]
inactive: 1 nM 4.15% | 8.33 nM 4.04% | 100 nM 1.55% | 833.33 nM 0.28% | 10000 nM 3.14%

CCCCN(CC)c1nc(C)nc2c1c(C)c(C)n2-c1c(C)cc(C)cc1C [antalarmin]
inactive: 1 nM -0.13% | 8.33 nM -2.86% | 100 nM 1.21% | 833.33 nM -0.62% | 10000 nM 2%

COc1ccc(NC(=O)c2ccc(-c3ccc(-c4noc(C)n4)cc3C)cc2)cc1OCCN(C)C
inactive: 1 nM -0.44% | 8.33 nM -0.62% | 100 nM -0.42% | 833.33 nM -0.17% | 10000 nM 5.11%

CCOC(=O)[C@H](CCc1ccccc1)N[C@@H](C)C(=O)N1C(=O)N(C)C[C@H]1C(=O)O [imidapril]
inactive: 1 nM -1.07% | 8.33 nM 0.74% | 100 nM 0.36% | 833.33 nM -0.5% | 10000 nM -1.28%
